In ChEMBL document CHEMBL3988442, “University of Dundee, Small-Polar-MMV Screening Library” (2021):
About 13,000 (27%) of roughly 48,000 compounds showed an effect of 50% or more. The list shows a part of the results.

The molecules below were run on Wolbachia pipientis (assay: Anti-Wolbachia Cell-Based Screen). Conditions: 5 µM.
Format: functional
Design: scale not given: in the data most compounds retested in dose-response had high values

| SMILES | Percent Effect |
| --- | --- |
| CCN1CCN(CCCNC(=O)c2cc3ccc(C)cc3nc2C)CC1 | 26.08% |
| CCNC(=O)N1C[C@@H](NC(C)=O)[C@H](c2ccc(C)o2)C1 | -5.007% |
| CC(=O)NCCC(=O)N(C/C=C/c1ccccc1)CCO | 2.612% |
| Cc1csc(CN2CCC3(CC2)COC(COc2ccccn2)C3)n1 (stereo not given) | 106.5% |
| Cn1ccc2c(ccn2CC(=O)Nc2ccc(Br)cc2)c1=O | 150.6% |
| CC(=O)NC1CCN(c2nc(C)nc3c2c(C)nn3C)C1 (stereo not given) | -5.882% |
| CCn1ncc(NC(=O)c2cc(C3CC3)nc3c2c(C)nn3C)c1C | 0.1323% |
| CS(=O)(=O)Nc1ccc(-n2c(CCCO)nc3ccccc32)cn1 | -0.6251% |
| CC(Oc1cc(Cl)cc(Cl)c1)C(=O)NCCC(=O)N(C)C (stereo not given) | 99.28% |
| CC(C)Nc1nc2c(cc1C(=O)NCC1CC1)CCN(C)CC2.O=C(O)C(F)(F)F.O=C(O)C(F)(F)F | 0.01551% |
| CC1c2ncc(CNC(=O)C3CC3)n2CCN1Cc1cccnc1.O=C(O)C(F)(F)F.O=C(O)C(F)(F)F (stereo not given) | 100.5% |
| CC(C)NC(=O)N1CCOC2(CCCN(c3ncccc3F)C2)C1.O=C(O)C(F)(F)F (stereo not given) | 108.5% |
| Cn1cc(C(=O)Nc2cc(F)ccc2OCC2CCCO2)ccc1=O (stereo not given) | 100.3% |
| CCc1nc(-c2cncnc2C2CCNC2)no1 (stereo not given) | 125.4% |
| Cn1cc(CNC(=O)C2COCC(=O)N2Cc2ccccc2)cn1 (stereo not given) | -3.917% |
| Cc1ccc(NC2CCN(C(=O)CCc3nccs3)CC2)nn1 | 139% |
| C1CC(CN2C[C@H]3CC[C@@H]2CN(Cc2noc(C4CCCC4)n2)C3)C1 | -8.86% |
| CC(C)(C)OC(=O)N1CCCCC(NC(=O)CCc2cccnc2)C1 (stereo not given) | 15.24% |
| Cc1cc(NCCc2c(C)n[nH]c2C)nc(-c2cccnc2)n1 | 90.29% |
| CN(C)c1ccc(C(O)CNS(=O)(=O)C2CC2)cc1 (stereo not given) | -7.172% |
| CCC1=N[C@@]2(CC[C@@H]3CN(CC4CC4)C[C@@H]32)C(=O)N1 | 9.591% |
| CC(=O)Nc1nc(CN2CCOC(Cn3nc(C)cc3C)C2)cs1 (stereo not given) | 94.09% |
| CS(=O)(=O)c1ccc(NCc2ccc(F)cc2)cn1 | -13.54% |
| COCCc1noc(CN2CC(C)(c3ccccc3)CCC2=O)n1 (stereo not given) | -4.269% |
| Cc1cc(CN2CCC(CNC(=O)C3(c4ccccc4)CC3)C2)[nH]n1 (stereo not given) | -1.817% |

| SMILES | Percent Effect |
| --- | --- |
| Cc1nn(C)cc1-c1ccnc(N2CCN(c3ccccc3)C(=O)C2)n1 | -10.97% |
| CC1CN(Cc2ccccc2Cn2cccn2)CCN1C (stereo not given) | -6.674% |
| CC(=O)N1CC[C@H]2CC(=O)N(Cc3ccc4c(c3)OCO4)CC[C@H]2C1 | 1.484% |
| Cc1ccc(Nc2c(C#N)c(=O)n(C)c(=O)n2C)cc1F | 8.024% |
| C[C@@H]1CN(Cc2cc(C3CCCCC3)no2)CC[C@@]1(O)C1CC1 | 9.24% |
| Cc1nc(CN2CCCC(N(C)Cc3c(C)noc3C)C2)no1 (stereo not given) | 5.065% |
| COc1c(C)cnc(CN2CCOC(Cn3nc(C)nc3C)C2)c1C (stereo not given) | -9.057% |
| COc1ccc(Cn2c(=O)n(C)c(=O)c3sccc32)cc1 | 5.606% |
| COC(=O)C1CCN(C(=O)c2ccc(N(C)S(C)(=O)=O)c(C)c2)CC1 | -6.417% |
| Cc1nnc(C(C)N2CCN(Cc3noc(C(C)(C)C)n3)CC2)o1 (stereo not given) | 6.078% |
| Cc1cc(C(O)CCNC(=O)COc2ccccc2F)c(C)o1 (stereo not given) | 1.741% |
| CC1(C)CC1(C(=O)N1CC(c2cccnc2)C1)c1ccc(F)cc1 (stereo not given) | -9.092% |
| COCCOC[C@]1(CNCc2ccc(OC)cc2)C[C@@H](O)[C@@H](O)C1.Cl | 6.755% |
| O=C(NCCCN1CCOCC1)c1ccn(-c2ccc3ccccn23)n1.O=C(O)C(F)(F)F | -6.828% |
| O=C(NCCc1ccccn1)[C@@H]1CC[C@@H]2[C@@H](CCN2Cc2ccoc2)O1.O=C(O)C(F)(F)F.O=C(O)C(F)(F)F | 100.1% |
| Cn1ccnc1CN1CCC2(CC1)Cc1ccccc1CNC2=O.O=C(O)C(F)(F)F | 103.5% |
| CCS(=O)(=O)N1CCC[C@]2(C(=O)N(C)C)CN(c3ncccn3)C[C@@H]2C1.O=C(O)C(F)(F)F | -12.08% |
| OCCOc1ccc(NCc2cccc3cccnc23)cn1 | -13.71% |
| CC(CN1CCOCC1)N(Cc1ccccc1)Cc1ccncc1 (stereo not given) | 4.516% |
| Cc1cc(NCc2nnc3n2CCC3)n2nc(C)c(C)c2n1 | 8.542% |
| CN(C)S(=O)(=O)Nc1ccc(-n2nccc2C(F)(F)F)cc1 | -20.66% |
| NC(=O)C1(c2cnccn2)CCCN1Cc1cccc(Cl)c1 (stereo not given) | 110.7% |
| CCOc1ccc(C#N)cc1NCC(=O)Nc1cc(C)no1 | 4.952% |
| COc1ncc(-c2cc(NCCN(C)C)nc3[nH]ccc23)c(OC)n1 | -3.716% |
| Cc1cc(NC(=O)C(C)Nc2cccc(COCc3ccco3)c2)on1 (stereo not given) | 82.63% |

| SMILES | Percent Effect |
| --- | --- |
| Cn1cc(NC(=O)N2CCC(NS(C)(=O)=O)CC2)ccc1=O | -4.185% |
| O=C(O)C(F)(F)F.O=C(O)C(F)(F)F.c1cc2nc(C3CCN(CC4CC4)CC3)nn2cc1N1CCCC1 | -8.773% |
| O=C(NCC1CC1)C1CN(C(=O)NC2CCCC2)Cc2cncn2C1 (stereo not given) | 100.7% |
| O=C(O)C(F)(F)F.O=C(c1ccccc1)N1CCCn2c(CN3CCCCC3)nnc2C1 | -7.245% |
| CN(CCc1ccc2c(c1)CCO2)CC1CCS(=O)(=O)C1 (stereo not given) | 6.378% |
| CC(=O)Nc1nc(C(=O)NC(C)c2ccc(F)c(F)c2)cs1 (stereo not given) | 54.27% |
| O=C(NCCc1nnc2n1CCC2)NCC1(c2ccccc2)CC1 | 95.51% |
| COc1ccc(C(=O)NC2CC2)c(OC)c1 | 17.15% |
| NC(=O)c1csc(N2C[C@@H](CN3CCC(O)CC3)[C@@H](CO)C2)n1 | 99.75% |
| Cc1cccc(C)c1NC(=O)c1cccc(CN2CCCC2C)c1 (stereo not given) | 11.58% |
| CCc1ccc(C2COCCN2C(=O)Nc2ccc(C(N)=O)c(Cl)c2)o1 (stereo not given) | -0.9462% |
| CSCCC(=O)N1CCCC1c1ccsc1 (stereo not given) | -16.09% |
| O=C(c1cc(C2CC2)on1)N1CCCC(n2cncn2)C1 (stereo not given) | 7.01% |
| O=S(=O)(NCCSc1nccn1C1CC1)c1ccccc1 | 5.63% |
| Cc1cc(C)n(CC2CN(Cc3nc(-c4ccoc4)no3)CCO2)n1 (stereo not given) | 9.322% |
| Cc1cc(N(C)C)nc(C2CCNC2)n1.Cl.Cl (stereo not given) | 120.8% |
| CC(C)OC[C@H]1CCC[C@]12CN(S(=O)(=O)c1cn(C)cn1)CCO2 | 110% |
| Cc1cc(C(=O)N2C[C@@H]3COC[C@]3(COCc3cccnc3)C2)no1 | -1.047% |
| O=C(O)CC(NC(=O)c1cc(Br)c[nH]1)c1ccccc1 (stereo not given) | 7.291% |
| COC(=O)NCCCn1ccnc1-c1ccccc1 | 181.6% |
| CC(C)OCCOCc1cccc(NC(=O)NCc2cnn(C)c2)c1 | 2.629% |
| CC(C)Cc1cc(-c2cc(-c3ccc[nH]3)nc(N)c2C#N)n[nH]1 | 126.8% |
| CCn1cnnc1CNC(=O)c1cc(Cl)ccc1OC | 2.71% |
| Cc1noc(C)c1CCC(=O)N1CCCC(n2ccnc2C)C1 (stereo not given) | -0.2444% |
| CCn1cc2c(n1)C(COC)CN(C(=O)COc1ccccc1C)C2 (stereo not given) | -8.136% |

| SMILES | Percent Effect |
| --- | --- |
| CCOCC(=O)Nc1ccc(N2CCSCC2)cc1C | -9.938% |
| Cn1cnnc1-c1cncc(NCc2cccc3c2OCO3)c1 | -7.225% |
| CN(Cc1cccc(C(=O)Nc2ccnn2C)c1)CC1(C)COC1 | 30.85% |
| CS(=O)(=O)N1CCC(NC(=O)COc2ccccc2Cl)CC1 | 111.5% |
| Cc1cc(NC(=O)NCc2cccnc2OC(C)C)n(C)n1 | 8.95% |
| Cc1nc(C2CCCN2Cc2cc(Cl)c3c(c2)OCCO3)no1 (stereo not given) | -1.319% |
| Cn1ncc(N2CCC(CNC(=O)[C@@H](N)c3ccccc3)CC2)cc1=O | -13.88% |
| CC(C)(C)c1cc(CN2CC[C@@H](NC(=O)c3cccnc3)[C@H](O)C2)n[nH]1 | -14.75% |
| Cn1cccc1C(=O)N1CCO[C@H]2[C@H](OCc3cccnc3)CC[C@@H]21.O=C(O)C(F)(F)F | -1.301% |
| CCn1ncc(CNC(=O)c2cn(CCC3CCCCN3)nn2)c1C (stereo not given) | 3.216% |
| Cc1ccc(F)c(OC2(C(=O)O)CCN(C(=O)C3CCCC3)CC2)c1 | -29.08% |
| CSCC(C)CNC(=O)N1CCSC(C)(C)C1 (stereo not given) | -11.84% |
| O=C(c1ccc(-n2cccn2)nc1)N1CCCC(c2cnccn2)C1 (stereo not given) | 143.5% |
| Cc1[nH]nc(CCC(=O)N2CCOC(CCc3ccccc3)C2)c1C (stereo not given) | -1.139% |
| NCCn1cc(C(=O)NCc2ccccc2-n2cccn2)nn1 | -2.966% |
| Cc1nnc(CSc2ccccn2)o1 | -5.067% |
| CCOC(C)c1noc(CN2CCCNCC2)n1 (stereo not given) | 2.297% |
| COCc1noc(-c2ccc(N(C)Cc3cn(C)nc3C)nc2)n1 | -0.7863% |
| c1cnc2[nH]c(C3CCCC3)c(CN3CCCCC3)c2c1 | 61.56% |
| COc1ccc(C(=O)N(C)Cc2ncc(C)c(OC)c2C)c(OC)c1 | 77.44% |
| Nc1ncncc1-c1noc([C@@H]2CCCN2Cc2cccnc2)n1 | -7.414% |
| O=C(Cc1cccs1)NCC1(O)CCc2ccccc2C1 (stereo not given) | 1.555% |
| Cc1ccc(C(=O)N2C[C@@H](OCC3CCOCC3)[C@H]3OCCC[C@H]32)o1 | -9.797% |
| O=C(O)C[C@@H]1CCN(C(=O)c2cccs2)C[C@@H]1CCN1CCCCC1 | -8.603% |
| O=C(COc1ccccc1)NS(=O)(=O)Cc1ccccc1 | 9% |
